# In the library only some 3.7% were active in any assay of this set; here they are far more common.
# ELG1 repair inh = qHTS screen for small molecules that inhibit ELG1-dependent DNA repair in human embryonic kidney (HEK293T) cells expressing luciferase-tagged ELG1; actives 2.3% (n = 330,000); Potency, µM (highest dose often 46.1 µM), inactives show at the top dose activity change, negative = inhibition, actives largely listed as inhibitors; HEK293T ELG1-luciferase reporter, luminescence, 16 h; DNA damage induced by 5-fluorouridine; note: % is set by controls: 0 for no effect and ±100 for the full control effect; nearly all actives have a fitted effect of over 55% in size
#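 Luminescence from the luciferase reporter, measured 30 min after ONE-Glo reagent at room temperature, was the read-out. Beforehand, 2,000 cells per well were exposed for 16 hr at 37 °C to 5-fluorouridine together with compound or vehicle.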
# Nrf2 activator = qHTS of Nrf2 Activators | AREc32 ARE-luciferase reporter (MCF7-derived line), luminescence, 24 h | Potency, µM (highest dose often 46.1 µM), without a hit: top-dose activation, most hits filed as activators | actives 0.31% (n = 410,000); note: % of control where 0% means no effect; nearly all actives have a fitted effect of over 65% in size
#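 ARE activation measured as luciferase luminescence (Steady-Glo, 30 min RT) in AREc32_Fluc cells after 24 hr compound exposure at 37 deg C, 5% CO2; cells seeded overnight at 1000/well in OPTI-MEM, 5% FBS.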
# Nrf2 inh = Nrf2 qHTS screen for inhibitors; A549 ARE-Fluc reporter, luciferase luminescence, 18-24 h; Potency, µM (titrated, usually from 46 µM), for the others: at the highest dose activity change, negative = inhibition, most hits filed as inhibitors; actives 2.1% (n = 360,000); AID 504444, 2011; note: % is set by controls: 0 for no effect and ±100 for the full control effect; nearly all actives have a fitted effect of over 60% in size
#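 Nrf2 activity is the BugLite luminescence, read 15 min after reagent at room temperature, following CellTiter-Fluor cytotoxicity readout (30 min, 37C). Compound titrations were applied for 18-24 h to 5000 A549 ARE_Fluc cells/well in 5% FBS OPTI-MEM.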
# A549 viability = Nrf2 qHTS screen for inhibitors: counterscreen for cytotoxicity | actives 0.16% (n = 390,000) | A549 ARE-Fluc cells, CellTiter-Fluor viability, 18-24 h | AID 504648, 2011 | Potency, µM (titrated, usually from 46 µM), without a hit: top-dose activity change, negative = cytotoxicity, usual class: inhibitors; note: % is set by controls: 0 for no effect and ±100 for the full control effect
#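 A549 ARE-Fluc cells in 5% FBS OPTI-MEM, 5000 cells/well, rested 2 h then exposed to compounds in concentration-response for 18-24 h at 37 °C. Viability by CellTiter-Fluor fluorescence (Ex 405/Em 525) after 30 min; luciferase luminescence (BugLite, 15 min, RT) read afterwards.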
# The depositor's hits bear a star; u = inconclusive; x = no result shown; ! = repeats disagree. Calls come from the whole dose curve; as a rule, active = well fitted curve in the direction sought with a large enough effect; inconclusive = small, poorly fitted or top-dose-only effect, or another doubt; inactive = no such curve, though single readings can be large; an effect the other way counts as inactive or inconclusive. Potency is the fitted concentration of half-maximal effect.
SMILES,ELG1 repair inh,Nrf2 activator,Nrf2 inh,A549 viability
CC(C)c1ccc(NC(=O)c2ccc3c(c2)CCN3S(=O)(=O)c2ccccc2)cc1,x,-0.4%,u,-8.7%
C1=C(c2c[nH]c3ccccc23)CCNC1,-7.4%,x,x,x
CC1=CC(=C2C(=O)NC(=S)NC2=O)C=C(C(F)(F)F)N1Cc1ccccc1,u,0.4%,u,14.6µM*
CCCCCCn1c(O)c(C=NC2CCN(Cc3ccccc3)CC2)c(=O)[nH]c1=O,20.6µM*,-1.2%,u,-8.5%
Cc1c2ccncc2c(C)c2c1[nH]c1ccccc12,u,4.7%,7.31µM*,u
N#CC(C#N)=NNc1ccc(S(=O)(=O)N2CCCC2)cc1,-27.4%,2.5%,-19.1%,u
C[C@H]1CC[C@@H]2[C@@H](C)[C@H]3C(C[C@H]4C5CC[C@H]6C[C@@H](O)CC[C@]6(C)C5CC[C@]34C)N2C1 (some centres not stated),x,x,18.2%,1.5%
Cc1sc(NC(=O)Cn2c(=O)oc3ccccc32)nc1-c1ccc(Cl)cc1,-12.5%,0.0%,u,-1.2%
CCOc1ccc(NC(=O)c2c(C)nn(Cc3ccccc3)c2Cl)cc1,-1.6%,-0.8%,4.2%,0.0%
Cc1c(-c2ccc(Br)cc2)c(=O)oc2ccc(OC(=O)N3CCOCC3)cc12,x,6.0%,x,u
CN[C@H]1C[C@H]2O[C@@](C)([C@H]1OC)n1c3ccccc3c3c4c(c5c6ccccc6n2c5c31)C(=O)NC4,0.517µM*,x,x,x
COc1ccc(-n2c(C)nc3cc(C(=O)N4CCC5(CC4)OCCO5)ccc32)cc1,-2.6%,0.5%,-27.7%,u
Nc1c(C(=O)Nc2ccc(Br)cc2F)sc2nc3c(cc12)N1CCC3CC1,x,0.9%,-1.7%,9.6%
CCOc1ccc(S(=O)(=O)N(CC(=O)NCc2ccccc2OC)c2ccccc2)cc1,x,0.4%,16.4µM*,-27.7%
O=C(COc1cccc(Cl)c1)N1CCN(CCc2ccncc2)CC1,x,2.7%,1.4%,5.4%
CC(C)CCNC(=O)c1c(N)n(CC2CCCO2)c2nc3ccccc3nc12 (configuration not stated),u,-1.6%,u,-20.9%
COCCCn1c(N)c(C(=O)Nc2ccccc2)c2nc3ccccc3nc21,16.4µM*,6.5%,-14.9%,-14.2%
Cc1ccccc1C(=O)Nc1ccc2nc(SCC(=O)N(C)c3ccccc3)sc2c1,x,0.7%,u,-12.8%
CC(=O)OCC12CC(OC(=O)CC(C)C)C(C)=CC1OC1C(O)C(OC(C)=O)C2(C)C12CO2 (configuration not stated),x,-1.6%,0.0206µM*,x
CN(C)[C@@H]1C(=O)C(C(N)=O)=C(O)[C@@]2(O)C(=O)C3=C(O)c4c(O)ccc(Cl)c4[C@@](C)(O)C3C[C@@H]12 (some centres not stated),11.5%,-0.8%,23.1µM*,u
CC(C)c1ccc2oc(-c3ccc(NC(=O)c4cc5ccccc5o4)cc3)nc2c1,x,0.0%,u,-1.4%
CC12CCC(=O)C=C1CCC1C2CCC2(C)C(O)CCC12 (configuration not stated),-2.9%,-0.5%,-10.1%,-0.2%
CC(=O)C1C(N2CC2)CC2C3CCC4=CC(=O)CCC4(C)C3CCC21C (configuration not stated),x,0.8%,-16.4%,16.4µM*
CCC(C)C1NC(=O)C2CCCN2C(=O)C(CC(C)C)OC(=O)CCNC(=O)C(C)N(C)C(=O)C(C(C)C)N(C)C1=O (configuration not stated),x,4.0%,5.17µM*,8.2µM*
N#Cc1cc2c(nc1SCC(=O)Nc1cccc(C(F)(F)F)c1)C1CCN2CC1,x,2.3%,20.6µM*,-13.5%
SMILES,ELG1 repair inh,Nrf2 activator,Nrf2 inh,A549 viability
Cn1cc(P(=S)(c2ccccc2)c2ccccc2)c2ccccc21,x,x,u,14.3%
CC(C)c1ccc(OCC(=O)N2CCN(CCc3ccncc3)CC2)cc1,x,1.4%,1.6%,16.0%
COCCCn1c(N)c(C(=O)NCc2ccco2)c2nc3ccccc3nc21,u,21.1%,-5.9%,8.8%
Cc1ccc2c(c1)c(C1=c3ccccc3=NC1=O)c(O)n2C,1.4%,11.2µM*,u,3.5%
CCC(C)NC(=O)c1c(N)n(CCCOC)c2nc3ccccc3nc12 (configuration not stated),16.4µM*,0.3%,u,-2.5%
Cc1ccc(C)c(N2CCN(C(=O)CCS(=O)(=O)c3ccc4c(c3)oc(=O)n4C)CC2)c1,-4.3%,0.1%,20.6µM*!,12.4%
CC(C)C(=O)Nc1ccc([N+](=O)[O-])c(C(F)(F)F)c1,-29.2%,4.0%,u,-5.1%
Cc1ccc(-c2nc(CN3C(=O)CN=C(c4ccccc4)c4ccccc43)c(C)o2)cc1,x,-0.9%,-8.1%,-19.8%
C=CCCC[C@@H]1OC(=O)CNC(=O)C([C@@H](C)CC)NC(=O)[C@@H]2CCCN2C(=O)C([C@@H](C)CC)OC(=O)[C@H](Cc2ccccc2)N(C)C(=O)[C@H](C(C)C)NC(=O)C1(C)C (some centres not stated),x,-2.2%,x,x
COc1ccc(-n2c(-c3ccco3)nc3c(cnn3-c3ccc(Cl)cc3)c2=O)cc1,x,0.0%,25.9µM*,-2.7%
COc1ccc(-c2nc3ccc(C(=O)N4CCC5(CC4)OCCO5)cc3nc2-c2ccc(OC)cc2)cc1,16.4µM*,0.0%,u,0.8%
CCOc1ccc(S(=O)(=O)N(CC(=O)NCCc2ccc(OC)c(OC)c2)c2ccccc2)cc1,x,0.1%,u,-11.1%
c1ccc2c(c1)[nH]c1cnccc12,u,-0.7%,-11.3%,-6.9%
CC(N)Cc1c[nH]c2c1ccc1ccccc12 (configuration not stated),u,2.3%,3.9%,-6.3%
CCC(C)NC(=O)c1c(N)n(CC2CCCO2)c2nc3ccccc3nc12 (configuration not stated),20.6µM*,0.2%,u,-1.4%
CCCCCN1C(=O)c2cc(OC)ccc2[C@@]2(C(=O)OCC)Cc3cc(Cl)ccc3[C@@H]12,x,-3.7%,x,x
CCOc1ccc(CCNC(=O)c2ccc(CS(=O)(=O)c3ccccc3C)o2)cc1OCC,x,3.9%,u,-4.9%
C[n+]1c(-c2ccccc2)c2cc(N)ccc2c2ccc(N)cc21,u,-3.3%,1.84µM*,u
CC(C)(C)c1ccc(C(=O)Nc2ccc3nc(SCC(=O)N4CCCC4)sc3c2)cc1,x,-2.9%,14.6µM*,u
Cc1cccc(-n2c(/C=C/c3cn(C)c4ccccc34)nc3ccccc3c2=O)c1,x,0.0%,u,u
COc1ccc(C)cc1NC(=O)c1c(C)nn(Cc2ccccc2)c1Cl,14.6µM*,0.2%,u,-6.9%

# Bioassay records from PubChem BioAssay.
